Assay results: article PMC5540273 (PLoS ONE, 2017)

tested on: DAPK1
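Note: kd values determined as follow-up on hits from a single-replicate KINOMEscan panel screen.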

| Compound | Kd [µM] |
| --- | --- |
| Cl.Cl.c1ccc(-c2cc3ccncc3cc2OC2CCNCC2)cc1 [GSK1122999] | 0.3 |
| CC(=O)Nc1n[nH]c2ncc(-c3ccccc3)cc12 [SB-548492] | > 10 |
| COc1ccc(-c2nc3n(c2-c2ccncc2)CCC3)cc1 [SKF-104493] | > 10 |

tested on: DAPK3

| Compound | Kd [µM] |
| --- | --- |
| FC(F)(F)c1ccc(-c2cc(-c3c[nH]nc3-c3ccccn3)ccn2)cc1 [GW599550] | > 10 |
| Cn1cc(-c2ccc3c(c2)CCN3C(=O)Cc2cccc(C(F)(F)F)c2)c2c(N)ncnc21 [GSK2606414] | > 10 |
| Cl.Cl.c1ccc(-c2cc3ccncc3cc2OC2CCNCC2)cc1 [GSK1122999] | 0.17 |
| O=C(c1ccc(-c2cc(-c3c[nH]nc3-c3ccccn3)ccn2)cc1)N1CCCC1 [GW792479] | > 10 |

tested on: DDR1

| Compound | Kd [µM] |
| --- | --- |
| Cn1cc(-c2ccc3c(c2)CCN3C(=O)Cc2cccc(C(F)(F)F)c2)c2c(N)ncnc21 [GSK2606414] | 0.28 |
| COc1ccc(-c2oc3ncnc(N)c3c2-c2ccc(OC)cc2)cc1 [SB-589132] | 0.65 |
| Cc1ccc(NC(=O)c2cccc(C#N)c2)cc1-c1ccc(C(=O)Nc2ccncc2)cc1 [GSK1398463] | 0.022 |
| COc1ccc(NC(=O)Nc2ccc(C)c(-c3ccc(C(=O)Nc4ccncc4)cc3)c2)cc1 [GSK1398475] | 0.86 |
| Cn1ccc2ncnc(Oc3ccc(NC(=O)Nc4cccnc4)c(Cl)c3)c21 | 0.057 |
| O=C(Nc1ccccc1)Nc1ccc(Oc2ccc3nccn3n2)cc1 | 0.0093 |
| Fc1ccc(Nc2nccc(-c3c(-c4ccc(Cl)cc4)nn4ncccc34)n2)cc1F [GW829058] | 0.75 |
| FC(F)(F)c1ccc(-c2nn3ncccc3c2-c2ccnc(Nc3cccc(C(F)(F)F)c3)n2)cc1 [GW828205] | > 10 |

tested on: DDR2

| Compound | Kd [µM] |
| --- | --- |
| Cc1ccc(NC(=O)c2cccc(C#N)c2)cc1-c1ccc(C(=O)Nc2ccncc2)cc1 [GSK1398463] | 0.14 |
| Cn1ccc2ncnc(Oc3ccc(NC(=O)Nc4cccnc4)c(Cl)c3)c21 | 0.076 |
| O=C(Nc1ccccc1)Nc1ccc(Oc2ccc3nccn3n2)cc1 | 0.003 |

tested on: T1, DMPK2
T1 construct: gene CDC42BPG

| Compound | Kd [µM] |
| --- | --- |
| CCCc1ccc(S(=O)(=O)NC2CCN(c3ccnc(Nc4ccc(OC)cc4)n3)C2)cc1 (stereo not drawn) [GSK1379737] | > 10 |
| CNc1nccc(-c2c(-c3ccc(F)cc3)ncn2CCCN2CCOCC2)n1 [SB-222516] | > 10 |
| Clc1cccc(-c2nc(Nc3ccncc3)c3ccccc3n2)c1 [GW873004] | > 10 |
